Assay results reported in PubChem BioAssay AID2685 (National Center for Advancing Translational Sciences (NCATS), 2010).
Among all 320,000 compounds or so, about 2,100 (0.66%) were called active. Another 53% or so got no clear call; they are omitted. Calls come from the whole dose curve; as a rule, active = well fitted inhibition curve with a large enough effect in the signal ratio, with a control signal flat (not every such curve was filed as active); inconclusive = small, poorly fitted or top-dose-only effect, or effect the other way, or a change in a side signal; inactive = flat fitted curve, though single readings scatter; the % refers to the signal ratio. Shown is part of a subset that was picked to be rich in actives.

test: qHTS Assay for Lipid Storage Modulators in Drosophila S3 Cells; details: BODIPY lipid droplet fluorescence, 18-24 h, cells fed with added oleic acid; cell number change: measured here: cell count max response; series mostly up to 46.1 µM; lipid storage change, negative = inhibition: at the top concentration;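 for cell number change: cells counted by Cell Tracker Red CMTPX staining in the red channel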; for lipid storage change, negative = inhibition: % is set by controls: 0 for no effect and ±100 for the full control effect
How it was run: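 Drosophila S3 cells loaded with oleic acid (400 uM, as added) and compounds at several concentrations; lipid droplets imaged by 488-nm laser-scanning cytometry, 500–530 nm intensity and object ratio to cell channel. Percent activity normalized to 20 uM Triacsin C.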
Potency is the fitted concentration of half-maximal effect.

Structure (SMILES)	lipid storage change, negative = inhibition	cell number change	Potency	outcome
CN(C)C(=S)Nc1cccc(F)c1		0.661%		inactive
COc1c(Br)cc2c(C)c(C(=O)O)oc2c1Br	-6.54% (inactive)	24.7%		
CCNC(=O)CSc1nc(-c2ccc(F)cc2)cs1	7.14% (inactive)	6.04%		
CC(C)OP(=O)(OC(C)C)C(Nc1ccc(C(=O)O)cc1)c1ccccc1 (stereo unspecified)	-19.3% (inactive)	-10.6%		
CC(C)(C)CC(=O)Nc1nnc(C(F)(F)F)s1	0.0305% (inactive)	0.161%		
CC12CC(c3ccccc3O1)C(C(=O)N1CCOCC1)C(=O)N2 (stereo unspecified)	1.33% (inactive)	-1.42%		
Cn1c(=O)c(C(=O)NNC(=O)c2ccccc2Br)c(O)c2ccccc21		7.83%		inactive
Cc1cc(C(=O)N2CCc3c([nH]c4ccccc34)C2c2cccc(Cl)c2)nn1C (stereo unspecified)	-2.18% (inactive)	-10.9%		
Cc1ccc(NC(=O)CSc2ccccc2NC(=O)c2ccccc2)cc1Cl		-20%	20.6 µM (active)	
O=C(Nc1cccc(OC(=O)c2ccc(Br)o2)c1)c1ccccc1	4.19% (inactive)	11.8%		
COc1ccc(C(=O)NCCCc2ccccc2)cc1OC	2.62% (inactive)	-16.4%		
O=C(NCC1CC1)c1onc(CSc2ccc(F)cc2)c1C(=O)NCC1CC1	-7.02% (inactive)	10.6%		
CCc1cccc2cc3c(N)c(C(=O)Nc4ccc(S(=O)(=O)N5CCCC5)cc4)sc3nc12		0.905%	5.8 µM (active)	
CN(C)C(=O)N1CCCC(C(=O)NCc2ccccc2)C1 (stereo unspecified)	-5.36% (inactive)	-23.4%		
Cc1c(C(=O)NCCO)sc2nc3n(c(=O)c12)CCC3		20%		inactive
C=CCOc1ccccc1CN(C(=O)CCl)c1ccc2c(c1)OCO2		10.9%	9.2 µM (active)	
O=C(CS(=O)c1ccccc1[N+](=O)[O-])Oc1ccc(Br)cc1 (stereo unspecified)	3.04% (inactive)	2.35%		
COc1cccc(NC(=O)CN(C)C(=O)CSc2nc(C)cc(C)n2)c1	24.9% (inactive)	1.93%		
COc1ccc(N2CCN(Cc3nc(N)nc(Nc4ccccc4OC)n3)CC2)cc1		-16.4%		inactive
Cc1ccc(NC(=O)C2CCN(S(C)(=O)=O)CC2)cc1	-13.2% (inactive)	1.04%		
OCCC1CN(Cc2nc3c(s2)CCCC3)CCN1Cc1ccccc1 (stereo unspecified)	8.62% (inactive)	17.4%		
Cc1n[nH]c(=S)n1-c1ccccc1	0.353% (inactive)	8.27%		
CN(NS(=O)(=O)c1ccc(F)cc1)c1ncc(C(F)(F)F)cc1Cl	7.85% (inactive)	-16.4%		
CCOC(=O)C1=C(CBr)NC(=O)NC1C (stereo unspecified)	-10.4% (inactive)	-12.6%		

Structure (SMILES)	lipid storage change, negative = inhibition	cell number change	Potency	outcome
CC(C)(C)OC(=O)NCCCC[C@H](NC(=O)c1[nH]cnc1C(=O)Nc1ccc(CNC(=O)OC(C)(C)C)cc1)C(=O)OC(C)(C)C	-17.4% (inactive)			
CCN(C(=O)COC(=O)COc1ccc2c(C)cc(=O)oc2c1)C1CCS(=O)(=O)C1 (stereo unspecified)		-49.7%	0.0461 µM (active)	
CCc1nnc(NC(=O)CSc2nnc(-c3c[nH]c4ccccc34)n2C)s1		4.19%		inactive
Cc1ccc(-c2nnnn2C2C/C(=N\NC(N)=S)C3OCC2O3)cc1 (stereo unspecified)	-15.2% (inactive)	-15.7%		
CCOC(=O)c1cc(-c2ccccc2)nn1Cc1cc(CC)no1	3.3% (inactive)	-20.2%		
O=C(COC(=O)c1cc2ccccc2o1)NCc1ccco1		-22.2%	0.206 µM (active)	
O=C(COC(=O)c1cccs1)Nc1ccccc1C(F)(F)F	-1.51% (inactive)	-6.32%		
CN(C)S(=O)(=O)N1CCN(C(=O)N2CCOCC2)CC1		-2.73%	5.8 µM (active)	
Cc1ccc(OCc2nnc(NC(=O)OCC(C)C)s2)cc1		0.0966%	18.4 µM (active)	
Cc1ccc(-n2c(SCC(=O)NNC(=S)Nc3ccccc3)nc3ccccc3c2=O)cc1	5% (inactive)	9.73%		
CCC(O)(CC)C(=O)NN(C(=O)CCl)c1ccccc1		-5.65%	20.6 µM (active)	
O=C1S/C(=C\c2ccccc2)C(=O)N1CC(O)Cn1c2ccccc2c2ccccc21 (stereo unspecified)		8.53%	9.2 µM (active)	
O=C(/C=C/c1cccc(Cl)c1)NCCc1ccccc1	8.05% (inactive)	4.34%		
Cc1c(C(=O)NCC2CCCO2)oc2ccc(S(=O)(=O)N3CCCC3)cc12 (stereo unspecified)	-9.13% (inactive)	-3.78%		
O=C(CN1CCCCC1)N1N=C(c2cccs2)CC1c1cccs1 (stereo unspecified)	-0.409% (inactive)	18.5%		
O=C(Nc1nc(SCc2ccc(F)cc2)ns1)c1ccco1	4.24% (inactive)	-12.1%		
O=C(O)C1CCN(C(=O)c2ccccc2Cl)CC1		6.2%	18.4 µM (active)	
COc1ccccc1NC(=O)N1CCCC1	8.15% (inactive)	1.33%		
O=C(NCCc1ccncc1)Nc1ccc(F)cc1	-6.04% (inactive)	5.19%		
COCC(=O)N1CCC(Oc2ccc(C(=O)NCc3cc(C)n(C)n3)cc2)CC1		-3.12%	16.4 µM (active)	
O=c1[nH]c(CN2CCN(c3ccc(F)cc3)CC2)nc2ccccc12	9.13% (inactive)	-21.1%		
CC(C)(C)C1CCC(C(=O)Nc2ccc(N3CCOCC3)cc2N2CCOCC2)CC1 (stereo unspecified)		2.76%	0.0731 µM (active)	
CCCCCCCC(=O)N/N=C/c1ccc([N+](=O)[O-])o1	-11.4% (inactive)	-5.79%		
COc1cccc(C(=O)N2CCN(C(=O)C3COc4ccccc4O3)CC2)c1 (stereo unspecified)				inactive

Structure (SMILES)	lipid storage change, negative = inhibition	cell number change	Potency	outcome
O=C(CNC(=O)c1ccco1)N=Nc1c(O)[nH]c2ccc(Br)cc12	-20.8% (inactive)	-9.17%		
Cc1c(C)c2ccc(OCC(=O)N3CC[C@@]4(O)CCCC[C@H]4C3)cc2oc1=O	-15.4% (inactive)	0.17%		
CCN(CC)CCCN(C(=O)Cn1nnc(-c2ccc(OC)c(OC)c2)n1)C(C(=O)NC(C)(C)C)c1ccc(F)cc1 (stereo unspecified)	-9.11% (inactive)	-0.835%		
COC(CNC(=O)c1ccc(CS(=O)(=O)c2ccc(C)cc2)o1)OC	5.22% (inactive)	23.5%		
O=C(O)c1cccc(NC(=S)NC(NC(=O)c2cccc([N+](=O)[O-])c2)C(Cl)(Cl)Cl)c1 (stereo unspecified)	-6.68% (inactive)	-10.1%		
Cc1ccc(NC(=O)COc2coc(CN3CCc4ccccc4C3)cc2=O)c(C)c1				inactive [at 0.0737 µM]
Cn1c(=O)oc2cc(S(=O)(=O)NCc3ccco3)ccc21	1.46% (inactive)	0.921%		
O=C(Cc1ccc([N+](=O)[O-])cc1)N1CCN(c2ccc([N+](=O)[O-])cc2)CC1	-12.1% (inactive)	2.07%		
Cn1cccc1/C=C(/C#N)C(N)=S	10.6% (inactive)	0.988%		
COc1ccc(C(=O)NC2CCCCCC2)cc1S(=O)(=O)Nc1ccc(Br)cc1		-11.3%		inactive
Cc1cc(C)cc(NC(=O)Cc2ccc(-n3cccc3)cc2)c1	12.5% (inactive)	-7.37%		
COc1ccc(NC(=O)C2CCCN(C(=O)Nc3ccc(OC)cc3)C2)cc1 (stereo unspecified)		16.7%	1.03 µM (active)	
CCC(C)NCCOCCSc1ccc(Cl)cc1 (stereo unspecified)	0.747% (inactive)	14.1%		
CCc1cccc(NC(=O)CCCn2nc(CC)n3c(cc4occc43)c2=O)c1		-27.3%	20.6 µM (active)	
O=S(=O)(Nc1cccc(-n2cnnn2)c1)c1cc(Br)ccc1Br		-10.7%	20.6 µM (active)	
CC(=O)Oc1ccc2nc(-c3cccs3)oc(=O)c2c1	13% (inactive)	-22.5%		
CC(=O)Nc1cccc(Oc2ccc3c(c2)C(=O)NC3=O)c1	-10.3% (inactive)	-4.38%		
COc1ccccc1Nc1ccc([N+](=O)[O-])cn1	3.34% (inactive)	25.6%		
CC(=O)c1c(C)[nH]c(C(=O)NCc2cccs2)c1C				inactive
COCC1CCN(Cc2nc(-c3ccc(OC)cc3)no2)CC1	8.81% (inactive)	9.88%		
CC(NC(=O)c1ccc(S(=O)(=O)Nc2ccccc2)cc1)c1ccc(S(N)(=O)=O)cc1 (stereo unspecified)	11.1% (inactive)	2.41%		
OCCNc1nc(NCc2ccccc2)c2ccccc2n1	-19.2% (inactive)	-3.37%		
